Reference: PubChem BioAssay (NCI)
Values joined by “and” are separate entries in the source; they are usually repeats but may differ in a detail not shown here. Identical values can stand only once. About 79,000 compounds went through this panel and 15% of them were active in at least one assay; those are over-represented in the sample as a whole. No stated cut-off is given here; in the data, active means growth inhibition above about 70%; inactive means the rest.

Experiments:
[1] = NCI Yeast Anticancer Drug Screen. Data for the rad50 strain (AID 155);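 further: 0% = growth of vehicle-only cultures of the same strain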; conditions: S. cerevisiae rad50 strain growth inhibition, hits give high values; at 50.0 µM unless noted
How it was run: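 Compounds were tested on a yeast strain with an engineered DNA damage repair alteration; the reported value is growth inhibition normalised to vehicle treatment.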

[2] = NCI Yeast Anticancer Drug Screen. Data for the mec2-1 strain (AID 157); conditions: S. cerevisiae mec2-1 strain, hits give high values; at 50.0 µM unless noted
How it was run: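 Test agents were screened against the mec2-1 yeast strain, with defined DNA repair or cell cycle alteration. Growth was scored as inhibition against vehicle-only controls.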

[3] = NCI Yeast Anticancer Drug Screen. Data for the sgs1 mgt1 strain (AID 161);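 further: 0% = growth of cultures given vehicle only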; conditions: S. cerevisiae sgs1 mgt1 strain, hits give high values; at 50.0 µM unless noted
How it was run: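 Genetically altered yeast, compound exposure, growth inhibition relative to vehicle.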

[4] = NCI Yeast Anticancer Drug Screen. Data for the cln2 rad14 strain (AID 165);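 further: 0% = growth equal to vehicle treated cultures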; conditions: S. cerevisiae cln2 rad14 strain, hits give high values; at 50.0 µM unless noted
How it was run: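 Growth of compound-exposed yeast (cln2 rad14 genotype) measured and expressed as inhibition relative to vehicle.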

[5] = NCI Yeast Anticancer Drug Screen. Data for the bub3 strain (AID 167); conditions: S. cerevisiae bub3 mutant strain, hits give high values; at 50.0 µM unless noted
How it was run: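 Growth of a checkpoint-deficient yeast mutant is measured after compound exposure. Values represent inhibition relative to vehicle.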

[6] = NCI Yeast Anticancer Drug Screen. Data for the mlh1 rad18 strain (AID 175); conditions: S. cerevisiae mlh1 rad18 strain growth inhibition, hits give high values; at 50.0 µM unless noted
How it was run: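 In this whole-cell yeast screen, a strain with altered DNA damage repair is challenged with compound, and its growth is measured against matched vehicle-treated controls.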

Measured: growth inhibition

CCOC(=O)c1ccc(O)c(NC(C)=O)c1
inactive: [1] -11.7% | [2] 18.1% | [3] 0.15% | [4] -42.5% | [5] 10% | [6] -7.15%

O=C(O)c1ccc(Nc2c3ccccc3nc3ccccc23)cc1
inactive: [1] 49% | [2] 11.6% | [3] 37.3% | [4] 17.2% | [5] 26.8% | [6] 24.6%

COC(=O)CN(CC(=O)NCCCBr)C1CCCCC1N(CC(=O)OC)CC(=O)OC (stereo not given)
inactive: [1] -23.9% | [2] -17.1% | [3] 10.2% | [4] -23% | [5] -26.9% | [6] -22.7%

CCO/C([O-])=N\[n+]1c(C)nc2cc3c(cc2c1C)OCO3
inactive: [1] 5.75% | [2] 5.65% | [3] 1.2% | [4] 7.8% | [5] 9% | [6] 8.9%

Cc1ccc(Cl)cc1NC(=O)Nc1ccccc1Cl
inactive: [1] 11.5% | [2] 12.2% | [3] 6.05% | [4] -12.2% | [5] 8.85% | [6] -11%

S=c1c2[nH]cnc2ncn1CCSC1=NC=NC2=NC=NC21 (stereo not given)
inactive: [1] 27.8% | [2] -23.6% | [3] -26.9% | [4] -22.8% | [5] -55% | [6] -8.6%

Clc1c(Cl)c(Cl)c(C[n+]2c(Cl)sc3ccccc32)c(Cl)c1Cl
inactive: [1] 12.6% | [2] 10.2% | [3] 5.05% | [4] -6.6% | [5] 10.3% | [6] 6.2%

CC(=O)NNC(=O)C(N)Cc1ccc(O)cc1 (stereo not given)
inactive: [1] 13.5% | [2] 23.1% | [3] 40.5% | [4] 12.2% | [5] 2.95% | [6] 14.8%

O=C(O)CN(CCCN(CC(=O)O)CC(=O)O)CC(=O)O
inactive: [1] -5% | [2] 0.85% | [3] -2.5% | [4] -14% | [5] -7.4% | [6] -30.2%

COc1cc(C2c3cc4c(cc3OC(N3CCOCC3)C2C)OCO4)cc(OC)c1O (stereo not given)
inactive: [1] -17.1% | [2] -25.8% | [3] -23.3% | [4] -12.5% | [5] -8.95% | [6] -8%

CCOC(=O)C(C#N)=C(C)C
inactive: [1] -12.6% and 26.9% | [2] 7.8% and 2.75% | [3] -2.55% and 17% | [4] -19.1% and -1.1% | [5] 0.65% and -13.8% | [6] 20.4% and 17.1%

S=c1sc2c(s1)SCCCCSCCCCSc1sc(=S)sc1SCCCCSCCCCS2
inactive: [1] 13.3% | [2] 8.6% | [3] 1.1% | [4] 16.1% | [5] 6.75% | [6] -29.4%

OC1(c2cccnc2)c2ccccc2Oc2ccccc21
inactive: [1] -11.8% | [2] 7.25% | [3] 0.7% | [4] -28.1% | [5] -3.7% | [6] -8.2%

NC(=O)CCCCCCCCC(N)=O
inactive: [1] 10.7% | [2] 4.95% | [3] 9.65% | [4] -4.75% | [5] -1.4% | [6] 31.1%

CCOC(=C\C(=O)NC)/C=C/c1ccc([N+](=O)[O-])cc1
inactive: [1] -5.75% | [2] 0.65% | [3] -6.1% | [4] -18.4% | [5] 5.85% | [6] -3.45%

Cc1ccc(S(=O)(=O)CCC#N)cc1
inactive: [1] 0.25% | [2] 8.2% | [3] -5.65% | [4] -9.35% | [5] -8.2% | [6] -11.7%

Nc1c(Cl)ccc2c(Cl)ccnc12
inactive: [1] -1.15% | [2] -9.55% | [3] -7.2% | [4] -21.1% | [5] -9.55% | [6] 7.55%

Cc1ccccc1N=C(N)N
inactive: [1] 4.3% | [2] 2.5% | [3] -1.35% | [4] -3.3% | [5] -0.2% | [6] -1.95%

CSc1cccc(NC(=S)NC(=O)c2ccccc2)c1
inactive: [1] -0.25% | [2] -8.15% | [3] -0.65% | [4] -2.4% | [5] 2.55% | [6] -17.4%

Cc1ccc2nc(=O)c3cccnc3n2c1
inactive: [1] 25.9% | [2] 31.1% | [3] 29.9% | [4] 5.1% | [5] 23.8% | [6] 12.8%

COc1ccc2cc(N3CCCC3)ccc2c1
inactive: [1] 7.8% | [2] -7.35% | [3] 6.15% | [4] -14.8% | [5] -7.55% | [6] -37.8%

C[N+]1(C)CCc2cc(O)c(O)cc2C1Cc1ccc(O)c(O)c1 (stereo not given)
inactive: [1] -4.35% | [2] 24.6% | [3] -29.6% | [4] 23.4% | [5] -36.8% | [6] 10.1%

COc1ccc(C)cc1Sc1ccc([N+](=O)[O-])cc1C
inactive: [1] 0.65% | [2] -17.9% | [3] -8.35% | [4] -19.2% | [5] 8.95% | [6] -19.2%

CCCCCCCCN1CCOCCOCCN(CCCCCCCC)c2nc(Cl)nc(n2)NCCOCCOCCNc2nc(Cl)nc1n2
inactive: [1] 7.8% | [2] -16.1% | [3] -21.8% | [4] -9.7% | [5] -5% | [6] 7.7%

O=S(=O)(O)c1cc(Nc2ccnc3ccccc23)c2c(S(=O)(=O)O)cc(S(=O)(=O)O)cc2c1
inactive: [1] 15.1% | [2] 24.3% | [3] 4.25% | [4] 12.2% | [5] 10.2% | [6] 19.8%

BrCC(Br)C1OCCCO1 (stereo not given)
inactive: [1] 18.4% | [2] 18.1% | [3] 38.4% | [4] 22.4% | [5] 5.25% | [6] 34.6%

NCCCCCN
inactive: [1] 14.4% | [2] -1.05% | [3] -15.9% | [4] 12.3% | [5] -16.7% | [6] -1.45%

O=C(O)C1C2OC3C(OC(=O)C31)C2Br (stereo not given)
inactive: [1] -9.6% and 3.1% | [2] 6.75% and -15.9% | [3] -8.9% and 2.25% | [4] 6.4% and -34.2% | [5] -2.35% and 1.3% | [6] -4.65% and 25.3%

N/N=C1\C(=O)N(C2CCCCCC2)C(=O)C1C(=O)NC1CCCCCC1 (stereo not given)
inactive: [1] -13.3% | [2] -32.6% | [3] -7.2% | [4] -68.7% | [5] -18.8% | [6] -26.2%

CCN(CC)C(=S)SCC(=O)Nc1nc2c(s1)CCCC2
inactive: [1] -9.25% | [2] -1.25% | [3] -34.2% | [4] 3.75% | [5] 11.3% | [6] 6.9%

O=C(c1cccc(C(=O)N2CCOCC2)n1)N1CCOCC1
inactive: [1] -9.95% | [2] 17.1% | [3] -3.5% | [4] -19.4% | [5] 5.15% | [6] 7.15%

CC(C)(C1CCC([Si](C2CCCCC2)(C2CCCCC2)C2CCCCC2)CC1)[Si](C1CCCCC1)(C1CCCCC1)C1CCCCC1 (stereo not given)
inactive: [1] 8% | [2] -0.15% | [3] -14.4% | [4] -7.2% | [5] 3.3% | [6] -1.95%

COC(=O)C(Cc1nc2ccc(Cl)cc2[nH]c1=O)/C(=N\N)C(=O)Nc1cc(C)c(Cl)cc1S(=O)(=O)O (stereo not given)
inactive: [1] 24.9% | [2] -2% | [3] 5.5% | [4] -70.3% | [5] -3.35% | [6] 5.95%

CC(=O)Nc1ccc(NC(=O)NCCCCCCNC(=O)Nc2ccc(NC(C)=O)cc2)cc1
inactive: [1] -1.5% | [2] 2.7% | [3] -21.6% | [4] -20.6% | [5] -1.7% | [6] 5.5%

Cc1ccc(C)c(CCCCS(=O)(=O)O)c1
inactive: [1] -27.9% | [2] -8.1% | [3] -5.75% | [4] -40.4% | [5] 1.2% | [6] -7.6%

O=[N+]([O-])c1ccc(CC(Cl)c2ccccc2)cc1 (stereo not given)
inactive: [1] 40.8% | [2] 2.35% | [3] 39.5% | [4] -19.1% | [5] 29.8% | [6] 63%

CCCCC(C#N)C(=O)NC(N)=O (stereo not given)
inactive: [1] -7% | [2] 3.2% | [3] -8.05% | [4] 0.4% | [5] 4.85% | [6] -7.25%

C(CCCC1CO1)CCC1CO1 (stereo not given)
inactive: [1] 24.5% | [2] 18.3% | [3] 17.7% | [4] -36.5% | [5] 11.1% | [6] 7.65%

NC(C=O)C(O)C(O)C(O)CO (stereo not given)
inactive: [1] -1.75% | [2] -18.2% | [3] 4.95% | [4] -10.2% | [5] -19.5% | [6] -6.9%

COc1cc2cnc(-c3ccccc3)c(O)c2cc1OC
inactive: [1] 12.3% | [2] -5.25% | [3] 12% | [4] 1.3% | [5] 40.1% | [6] -6.55%
